Experimental data published in the supplement of paper PMC13380429.

These compounds were tested on Vero E6 infected with SARS-CoV-2 (assay: morphology score (similarity to uninfected cells); higher = more like uninfected cells). Conditions: 24 h.

Going from `CN1CCN(c2cccc3[nH]c(=O)oc23)CC1` [pardoprunox] (10 µM) to `CN1CCN(CCCN2c3ccccc3Sc3ccc(Cl)cc32)CC1` [prochlorperazine] (10 µM), the morphology score rises from -0.1 to 0.742.

Compared with `O=C1CC[C@@H](C(=O)N2CSC[C@H]2C(=O)O)N1` [pidotimod] (10 µM), `CCCCC(=O)O[C@]1(C(=O)CO)CC[C@H]2[C@@H]3CCC4=CC(=O)CC[C@]4(C)[C@H]3[C@@H](O)C[C@@]21C` [hydrocortisone-valerate] (10 µM) is higher in morphology score: -0.145 for the first, 0.0807 for the second.

Going from `C[Se]C[C@H](N)C(=O)O` [Se-methylselenocysteine] (10 µM) to `O=C(CO)[C@@H](O)[C@@H](O)[C@H](O)CO` [tagatose] (10 µM), the morphology score falls from 0.107 to -0.0178.

Compared with `CC[C@]12CCCN3CCc4c(n(c5ccccc45)[C@@](O)(C(=O)OC)C1)[C@@H]32` [vincamine] (10 µM), `CCCCN1CCCC1CNC(=O)c1cc(C#N)c2ccccc2c1OC` (stereo not drawn) [nafadotride] (10 µM) is higher in morphology score: 0.0512 for the first, 0.327 for the second.

First: O=C(O)c1ccc(/C=C2\SC(=S)N(c3cccc(C(F)(F)F)c3)C2=O)cc1 (10 µM)
Second: CC1(C)CCC(C)(C)c2cc(Cn3cccn3)c(/C=C/c3ccc(C(=O)O)cc3)cc21 [palovarotene] (10 µM)
The morphology score of the first is higher: 0.125 for the first, -0.127 for the second.

Compared with `Nc1cc2c3ccccc3ccc2c2ccccc12` [6-aminochrysene] (10 µM), `Nc1ccc(S(=O)(=O)Nc2ccnn2-c2ccccc2)cc1` [sulfaphenazole] (10 µM) is higher in morphology score: 0.144 for the first, 0.178 for the second.

Going from `CCN(c1ccccc1)c1cc(=NC)n(C)c(C)n1` (10 µM) to `CN1CCOC(c2ccccc2)c2ccccc2C1` (stereo not drawn) [nefopam] (10 µM), the morphology score falls from 0.203 to 0.0314.

Going from `C=CCN1CC[C@]23c4c5ccc(O)c4O[C@H]2C(=O)CC[C@@]3(O)[C@H]1C5` (10 µM) to `O=c1cc(-c2ccccc2)oc2cc(O)c(O)c(O)c12` [baicalein] (10 µM), the morphology score rises from -0.209 to 0.196.

Compared with `CC(=O)N1CCC[C@H]1C(=O)N[C@@H](Cc1cnc[nH]1)C(=O)N[C@@H](CO)C(=O)N[C@@H](CS)C(=O)N[C@@H](CC(N)=O)C(N)=O` (10 µM), `O=C(O)C1=C[C@@H](O)[C@@H](O)[C@H](O)C1` [shikimic-acid] (10 µM) is lower in morphology score: 0.0957 for the first, 0.0235 for the second.

First: CN(C)CC/C=C1/c2ccccc2Sc2ccc(Cl)cc21 [chlorprothixene] (10 µM)
Second: CN(C)CCNc1nc2cc(O)ccc2c2c1C(=O)c1ccccc1-2 (10 µM)
The morphology score of the first is higher: 0.434 for the first, -0.234 for the second.

Compared with `COC(=O)Nc1ccc(-c2nc(N3CCOCC3)c3cnn(C4CCN(Cc5cccnc5)CC4)c3n2)cc1` (10 µM), `Nc1cc(C(F)(F)F)c(-c2cc(N3CCOCC3)nc(N3CCOCC3)n2)cn1` [buparlisib] (10 µM) is higher in morphology score: -0.198 for the first, -0.0939 for the second.

First: CCS(=O)(=O)N(Cc1cccnc1)c1cccc(-c2ccc(C#N)cc2)c1 (10 µM)
Second: Nc1ccc(F)cc1NC(=O)c1ccc(CNC(=O)/C=C/c2cccnc2)cc1 [chidamide] (0.833333 µM)
The morphology score of the first is higher: 0.372 for the first, -0.0654 for the second.

Going from `CC12CCC(C(Br)C1=O)C2(C)C` (stereo not drawn) [3-bromocamphor] (10 µM) to `Cc1onc(-c2ccccc2)c1C(=O)N[C@@H]1C(=O)N2[C@@H]1SC(C)(C)[C@@H]2C(=O)O` [oxacillin] (10 µM), the morphology score rises from -0.0927 to -0.00627.

Going from `O=C(O)CNC(=O)c1c(O)c2ccccc2n(Cc2ccccc2)c1=O` (10 µM) to `CCCn1c(=O)[nH]c(=O)c2nc[nH]c21` [enprofylline] (10 µM), the morphology score rises from -0.000636 to 0.188.

First: Oc1c(Cl)cc(Cl)cc1Sc1cc(Cl)cc(Cl)c1O [bithionol] (10 µM)
Second: COc1nc(N)nc2c1ncn2[C@@H]1O[C@H](CO)[C@@H](O)[C@@H]1O [nelarabine] (10 µM)
The morphology score of the first is lower: -0.096 for the first, -0.0124 for the second.

Compared with `N#C[C@@H]1C[C@@H]2C[C@@H]2N1C(=O)[C@@H](N)C12CC3CC(CC(O)(C3)C1)C2` (10 µM), `CC[C@H]1OC(=O)[C@H](C)C(=O)[C@H](C)[C@@H](O[C@@H]2O[C@H](C)C[C@H](N(C)C)[C@H]2O)[C@](C)(OC)C[C@@H](C)C(=O)[C@H](C)[C@H]2N(CCCCn3cnc(-c4cccnc4)c3)C(=O)O[C@]12C` [telithromycin] (10 µM) is higher in morphology score: -0.0311 for the first, 0.0131 for the second.

`Cc1c(C)c2c(c(C)c1OC(=O)CCC(=O)O)CC[C@@](C)(CCC[C@H](C)CCC[C@H](C)CCCC(C)C)O2` [D-alpha-tocopheryl-succinate] (10 µM) was tested, and the morphology score was 0.0385.
